Where “and” joins values, the source holds several entries; their conditions need not be identical. Equal values may be shown once. Out of some 260,000 compounds screened, about 1,300 (0.5%) were called active.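 How the source made its calls: active means percent inhibition above 40 after rounding to a whole number; inactive means the rest.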 Only a selection was taken, and actives are over-represented in it overall. The source holds several records for some structures; these can differ, active in one and inactive in another.

In general, inhibition refers to the relative decrease from the control value, in per cent.

The target of this experiment is Prostaglandin E2 receptor EP2 subtype (Homo sapiens) (UniProt P43116). Nature of the experiment: human EP2 receptor antagonists, primary screen, TR-FRET cAMP, C6 glioma cells (AID 1422).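 Further: rat C6 glioma host cells with rolipram phosphodiesterase inhibitor present; the protocol text gives 20 µM as final concentration.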 Particulars: C6 glioma cells expressing human EP2, cAMP TR-FRET; at 25 µM; stronger effect = higher value; cells stimulated with saturating PGE2. On the technique in general: TR-FRET usually uses a lanthanide donor and a delayed reading to cut background.
Prostaglandin E2 receptor EP2 subtype (Homo sapiens), sequence (P43116 whole entry, looked up): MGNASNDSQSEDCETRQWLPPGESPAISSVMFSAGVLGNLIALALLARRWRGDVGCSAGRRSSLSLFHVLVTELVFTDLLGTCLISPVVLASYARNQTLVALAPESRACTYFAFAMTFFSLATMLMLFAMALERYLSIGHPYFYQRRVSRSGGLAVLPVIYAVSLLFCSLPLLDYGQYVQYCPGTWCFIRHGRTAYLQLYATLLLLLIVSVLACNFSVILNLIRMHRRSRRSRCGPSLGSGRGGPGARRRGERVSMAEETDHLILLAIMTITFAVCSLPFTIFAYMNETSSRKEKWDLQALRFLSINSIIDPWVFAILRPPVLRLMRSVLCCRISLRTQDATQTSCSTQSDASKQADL
As to `Cc1ccc(NC(=S)NC(=O)/C=C/c2ccc(Cl)cc2)cc1`, the inhibition was 5.92% (inactive). With `O=c1c2ccc(Br)c3cccc(c32)c2nc3ccccc3n12`, the inhibition was 6.4% (inactive).

Consider `O=C(CN1C(=O)[C@@H]2CCCN2C(=O)c2ccccc21)Nc1ccc2c(c1)OCCO2`, for which the inhibition was 6.18% (inactive). The same measure for `COc1ccc(C(c2nnnn2C(C)(C)C)N2CCN(c3ccc(OC)cc3)CC2)cc1` (stereo not drawn): 10.7% (inactive); for `Oc1ccccc1-c1nc2cnccn2c1NCc1ccccc1`: 9.33% (inactive).

On to `CCOc1ccc(C2C(C(=O)c3ccco3)=C(O)C(=O)N2CCOC)cc1OC` (stereo not drawn), for which the inhibition was 8.68% (inactive). Turning to `N#CC1=C(N)Oc2cc(O)ccc2C1C1CCCCC1` (stereo not drawn), the inhibition was 7.43% (inactive). On to `CC(=O)Nc1ccc(S(=O)(=O)Nc2nc(-c3ccc(C(C)(C)C)cc3)cs2)cc1`, for which the inhibition was 4.4% (inactive). `N#CSc1ccc(N2CCCCC2)cc1`: the inhibition is 6.1% (inactive). The same measure for `CC(=O)Nc1cc(C(=O)O)ccc1S(=O)(=O)c1ccc(Cl)cc1`: 5.25% (inactive).

As for `COc1ccc(OCCCC(=O)Nc2nc(-c3ccc(OC)cc3)cs2)cc1`, the inhibition was 12.9% (inactive). On to `CC1CCN(C(=O)CSc2nc3ccccc3n2Cc2ccccc2)CC1`, for which the inhibition is 11.6% (inactive).

Take `Cc1nc(NC(=O)CSc2nnc3c(C)cc4cc5c(cc4n23)OCCO5)sc1C`: the inhibition was 40.1% (active). Take `COc1ccc(-c2cc(C(F)(F)F)nc(SCC(=O)N3CCCCC3C)n2)cc1` (stereo not drawn): the inhibition is 52.4% (active). Under `COc1cc(NC(=O)CSc2nnc3c(n2)[nH]c2ccccc23)cc(OC)c1` stands 9.57% (inactive); under `CCCC(NC(=O)c1csc(C(C)=O)c1)c1ccc2c(c1)OCCO2` (stereo not drawn), 9.91% (inactive). Consider `O=C1C=C(c2ccc(Cl)cc2)C(=O)N1Nc1ccccc1`, for which the inhibition is 134% (active). The same measure for `O=C(CN1CCC(n2nnc3cc(F)ccc32)CC1)Nc1cccc(F)c1`: 10.2% (inactive). Under `CCC(CN1CCC(C)CC1)NC(=O)Cc1c(C)nc(OC)nc1OC` (stereo not drawn) stands 0.46% (inactive). On to `O=c1oc2ccccc2cc1-c1csc(Nc2ccc(O)cc2)n1`, for which the inhibition was 4.13% (inactive). The same measure for `CC(C)(C)NC(=O)Cn1nnc(-c2ccc(N)cc2)n1`: 7.5% (inactive); for `CC1CCc2c(sc3ncnc(SCc4cc(=O)[nH]c5ccccc45)c23)C1` (stereo not drawn): 13.1% (inactive). For `O=C(/C=C/c1ccc(Cl)c([N+](=O)[O-])c1)c1cccnc1`, the inhibition was 43.7% (active). The same measure for `CCOC(=O)c1cnc2c(c(C)nn2CC)c1Cl`: 4.46% (inactive).

`Cc1nc(NC(=O)c2sc3nc4c(C)cccc4cc3c2N)sc1C`: the inhibition was 19.7% (inactive).

Consider `COCCn1c(N2CCCC2)nc2c1c(=O)n(C)c(=O)n2C`, for which the inhibition is 7.42% (inactive). Under `Cc1ccc2c(c1)C(O)CC1(CCN(CC(O)c3ccc(F)c(F)c3)CC1)O2` (stereo not drawn) stands 8.77% (inactive).

Turning to `CC1=CC(C)(C)N(C(=O)CSc2nnc(-c3ccccc3)o2)c2ccc(C)cc21`, the inhibition is 45.4% (active). The same measure for `Cc1cc2ccccc2n1CCC(=O)O`: 7.85% (inactive); for `COc1ccccc1CC(=O)Nc1ccc([N+](=O)[O-])cc1OC`: 2.1% (inactive); for `O=S(=O)(O)c1ccc(O)c2ncccc12.O=S(=O)(O)c1ccc(O)c2ncccc12.[Zn]`: 45.1% (active). For `CC(C)C(NC(=O)OCc1ccccc1)C(=O)OCC(=O)N1C(C)CCCC1C` (stereo not drawn), the inhibition is 12.2% (inactive). The same measure for `Oc1c(Cl)cc(Cl)c(Cl)c1Cc1c(O)c(Cl)cc(Cl)c1Cl`: 113% (active) and 18.5% (inactive); for `Cc1sc(NC(=O)Cn2c(=O)sc3ccccc32)c(C#N)c1C`: 7.54% (inactive).

With `O=C(O)CC1=C(Nc2ccccc2)C(=O)N(c2ccccc2)C1c1ccc(Cl)cc1` (stereo not drawn), the inhibition was 5.93% (inactive). Under `Cc1cccc(N(CC(=O)NC2CCCC2)C(=O)c2snc(C(=O)NC3CCCCC3)c2N)c1C` stands 13.6% (inactive); under `c1ccc(-c2cc3c(NCC4COc5ccccc5O4)ncnc3s2)cc1` (stereo not drawn), 99.7% (active). The same measure for `CC1Cc2cc(C(O)CN3CCCC3)ccc2N1C(=O)C(C)(C)C` (stereo not drawn): 6.03% (inactive). Under `COc1ccccc1C1(NC(=O)c2snnc2C)CCCC1` stands 10.4% (inactive); under `CCN1CCN(C(=O)Nc2cccc(Cl)c2)CC1`, 10.7% (inactive); under `Cc1cc(C)cc(-c2nnc(SCC(=O)N3c4ccccc4CC3C)o2)c1` (stereo not drawn), 15.9% (inactive).

Take `Cc1ccc2c(c1)C1CN(C)CCC1N2C(=S)Nc1ccc(Cl)cc1Cl` (stereo not drawn): the inhibition was 15.3% (inactive).

In the case of `O=C(O)c1c(Br)c(Br)c(Br)c(Br)c1C1c2ccc(O)cc2Oc2cc(O)ccc21`, the inhibition was 46.5% (active).

On to `CCOc1ccc(NC(=S)N(CCO)Cc2cc3c(C)cc(C)cc3[nH]c2=O)cc1`, for which the inhibition was 6.48% (inactive). The same measure for `C=COCCNC(=O)Cn1nc(C)n2c(cc3occc32)c1=O`: 7.9% (inactive); for `COC(=O)c1ccc(Cn2nc([N+](=O)[O-])c(Cl)c2C)cc1`: 12.7% (inactive). `Cc1cc(NC(=O)COC(=O)COc2ccc(Cl)cc2C)c([N+](=O)[O-])cc1C`: the inhibition was 5.32% (inactive). Under `NC(N)=N/N=C/c1ccc(Cl)c([N+](=O)[O-])c1` stands 5.88% (inactive); under `COc1ccc2[nH]c(=S)cc(C)c2c1`, 7.37% (inactive); under `COc1ccc(CN(Cc2cccnc2)C2CC(C)(C)NC(C)(C)C2)cc1OC`, 9.23% (inactive). For the compound `COCCNS(=O)(=O)c1ccc2[nH]c(=O)[nH]c2c1`, the inhibition was 9.6% (inactive). As for `COc1ccccc1CSc1ncc(-c2ccc([N+](=O)[O-])cc2)[nH]1`, the inhibition was 85.8% (active). Under `O=C(Nc1ccc2oc(-c3cccnc3)nc2c1)c1cccc2ccccc12` stands 10.6% (inactive); under `COc1ccc(CNC(=O)CCSc2nc(-c3ccco3)cc(C(F)(F)F)n2)cc1`, 9.17% (inactive); under `CC(=O)Nc1ccc(S(=O)(=O)N2CC=C[C@@H]2C(=O)NCCc2ccccc2)cc1`, 8.27% (inactive). With `Cc1nn(CCC(=O)NC2(c3ccccc3)CCCC2)c(C)c1C`, the inhibition is 7.61% (inactive). Consider `Fc1ccc2[nH]c3c(N4CCSCC4)ncnc3c2c1`, for which the inhibition was 59.2% (active). On to `Cc1cccc2c(C(=O)Nc3cccc(C(=O)N4CCCCC4)c3)cc(=O)[nH]c12`, for which the inhibition is 4.42% (inactive).

These data come from PubChem BioAssay AID1422 (Emory University Molecular Libraries Screening Center, 2008).
